Screening data (PubChem BioAssay)
PGK inhibitor – T. brucei PGK inhibition. 380,000 tested, 0.043% active. PGK/GAPDH coupled, Kinase-Glo luminescence, 60 min. Potency, µM (highest dose often 57.5 µM), for the others: at the highest dose activity change, negative = inhibition, usual class: inhibitors. P07378; also: nearly all actives have a fitted effect of over 60% in size
Target sequence (P07378 whole entry, looked up): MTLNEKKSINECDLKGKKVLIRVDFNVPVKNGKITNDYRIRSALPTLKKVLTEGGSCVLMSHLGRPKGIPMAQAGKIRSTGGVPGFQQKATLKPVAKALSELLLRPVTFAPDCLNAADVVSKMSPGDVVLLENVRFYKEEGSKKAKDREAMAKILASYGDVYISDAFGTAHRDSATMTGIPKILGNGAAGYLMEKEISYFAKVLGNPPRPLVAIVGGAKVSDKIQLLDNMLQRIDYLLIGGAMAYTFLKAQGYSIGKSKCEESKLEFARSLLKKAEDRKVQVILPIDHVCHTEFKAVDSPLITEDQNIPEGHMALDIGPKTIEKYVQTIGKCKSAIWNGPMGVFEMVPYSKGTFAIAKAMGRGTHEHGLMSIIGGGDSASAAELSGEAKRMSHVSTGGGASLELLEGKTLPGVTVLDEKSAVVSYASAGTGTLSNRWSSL
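Luminescent ATP detection (Kinase-Glo Plus) follows a 60-minute room-temperature incubation, with wells lacking PGK as controls. Buffer: 100 mM TEA (pH 7.6), 5 mM MgCl2, 0.01% Tween-20. Coupling enzyme GAPDH (100 nM final) supplies unstable 1,3-BPG in-well.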
APE1 inh – blocks human APE1 abasic DNA cleavage; P27695; recombinant APE1, TAMRA/BHQ-2 abasic DNA cleavage fluorescence; Potency, µM (series often up to 65.8 µM), without a hit: at the highest dose activity change, negative = inhibition, usual class: inhibitors; 350,000 tested, 0.35% active; AID 2517;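 also: plate controls were vehicle for no effect and reference inhibitor for full effect; nearly all actives have a fitted effect of over 55% in size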
Target sequence (P27695 whole entry, looked up): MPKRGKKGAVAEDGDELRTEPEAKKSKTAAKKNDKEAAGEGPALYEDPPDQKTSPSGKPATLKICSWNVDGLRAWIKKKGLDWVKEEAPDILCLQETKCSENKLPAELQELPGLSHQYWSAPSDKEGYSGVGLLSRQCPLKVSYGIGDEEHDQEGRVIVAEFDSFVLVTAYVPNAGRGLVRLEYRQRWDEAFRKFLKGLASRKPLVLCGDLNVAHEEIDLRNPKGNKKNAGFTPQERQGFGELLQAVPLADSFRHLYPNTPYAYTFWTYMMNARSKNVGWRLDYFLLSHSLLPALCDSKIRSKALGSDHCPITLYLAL
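0.75 nM APE1 + cpd, 15 min RT; start w/ 50 nM TAMRA/BHQ-2 THF-abasic dsDNA; kinetic fluor 525/598 nm ×3 reads @60 s; Δ(read3−read1); normalized to DMSO and NSC13755 control wells.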
BLM inh – inhibitors of human Bloom syndrome helicase BLM. P54132. recombinant BLM DNA unwinding, fluorescence dequenching. Potency, µM (top dose mostly 56.1 µM), without a hit: at the top dose activity change, negative = inhibition, usual class: inhibitors. AID 2528. 350,000 tested, 0.2% active;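 also: plate controls were vehicle for no effect and no enzyme for full effect; nearly all actives have a fitted effect of over 35% in size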
RECQ1 inh-1 – inhibitors of human RECQ1 DNA helicase; 240,000 tested, 0.54% active; Potency, µM (series often up to 57.3 µM), inactives show at the top dose activity, negative = inhibition, most hits filed as inhibitors; RECQ1 DNA unwinding, red fluorescence kinetic read; AID 2549;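 also: plate controls were vehicle for no effect and no enzyme for full effect; nearly all actives have a fitted effect of over 30% in size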
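RECQ1T1 50 nM; forked duplex (20 bp + 30-nt ss tails) 200 nM, ATP 2 mM final; pH 8.0, 2 mM MgCl2, 2.5 ug/ml poly(dI-dC); 15 min compound preincubation; discontinuous kinetic read over 2 h at RT.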
TDP1 inh – TDP1 (human) enzyme inhibition; Potency, µM (series often up to 130 µM), for inactives: top-dose activity change, negative = inhibition, hits mostly inhibitors; Q9NUW8; recombinant TDP1, AlphaScreen DNA substrate cleavage; 350,000 tested, 0.28% active; also: nearly all actives have a fitted effect of over 40% in size
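Recombinant E. coli-expressed Tdp1 (1 nM) preincubated with compound 15 min at RT, then 5'-biotin/3'-phosphotyrosine-FITC DNA substrate (15 nM) added for 5 min. AlphaScreen beads (10 ug/ml) added, 10 min RT; tyrosine-FITC cleavage read as signal loss.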
GLS inh – inhibitors of human glutaminase (GLS). O94925. GLS enzymatic activity, qHTS titration. Potency, µM (doses to about 45.5 µM), for inactives: top-dose activity change, negative = inhibition, hits mostly inhibitors. 410,000 tested, 0.21% active
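hKGA in 45 mM KH2PO4 (pH 8.2), 0.02% Tween-20 with compound, then 1mM L-Glutamine (stock as added) plus glutamate oxidase/HRP/Amplex red coupling mix. Fluorescence read initially and after 30 min at RT; signal change reflects glutamate formation.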
RECQ1 inh conf – confirmation of human RECQ1 helicase inhibitors; RECQ1 helicase DNA unwinding, fluorescence; Potency, µM (top dose mostly 229 µM), inactives show top-dose activity change, negative = inhibition, hits mostly inhibitors; 610 tested, 28% active; shares compounds with RECQ1 inh-1; also: nearly all actives have a fitted effect of over 45% in size
RECQ1 ADP FP – ADP displacement flagged in RECQ1 inhibitor counter-screen; 530 tested, 27% active; shares compounds with RECQ1 inh-1; Potency, µM (highest dose often 228 µM), inactives show at the top dose activity change, negative = inhibition, usual class: inhibitors; AID 2711; ADP fluorescence polarization displacement counterscreen; also: nearly all actives have a fitted effect of over 45% in size
RECQ1 inh-2 – blocks human RECQ1 DNA unwinding | shares compounds with RECQ1 inh-1 | recombinant RECQ1 DNA unwinding, red fluorescence | Potency, µM (doses to about 119 µM), without a hit: at the top dose activity, negative = inhibition, hits mostly inhibitors | 1,100 tested, 15% active | AID 504841; also: nearly all actives have a fitted effect of over 50% in size
Numbers without * were called inactive; i = inactive; ? = inconclusive; · = not tested or not shown; ! = not active in a repeat; [ ] = another dose, or the depositor's remark. Hits are enriched below; roughly 0.85% of the tested compounds scored in any of these assays. Calls follow the shape of the dose curve; as a rule, active = well fitted curve in the direction sought with a large enough effect; inconclusive = small, poorly fitted or top-dose-only effect, or another doubt; inactive = no such curve, though single readings can be large; an effect the other way counts as inactive or inconclusive. Unless noted, % is scaled to controls: 0 for no effect and ±100 for the full control effect; potency is read from the fitted curve at half-maximal effect.

SMILES | PGK inhibitor | APE1 inh | BLM inh | RECQ1 inh-1 | TDP1 inh | GLS inh | RECQ1 inh-2 | others
COCCCn1c(N)c(C(=O)Nc2ccccc2)c2nc3ccccc3nc21 | i | -2% | -13% | -14% | 5% | -6% | ·
O=c1oc2ccccc2c(O)c1C(c1ccccn1)c1c(O)c2ccccc2oc1=O | i | ? | -15% | 7.9µM* | 9% | 16% | ?
CCOC(=O)c1c(N)n(CCN2CCCCC2)c2nc3ccccc3nc12 | i | 2% | 38% | -4% | 4% | 49% | ·
Cc1ccc(CSc2n[nH]c(N)n2)cc1 | i | 11% | -8% | 28µM* | 0% | 34% | -6%
CCC(C)NC(=O)c1c(N)n(CC2CCCO2)c2nc3ccccc3nc12 (centres undefined) | -5% | -3% | ? | ? | 0% | -18% | -28%
C[C@]12CCC(=O)C=C1CC[C@H]1C2CC[C@@]2(C)[C@@H]1CC[C@]2(C)O (some centres undefined) | · | · | · | · | · | 4% | ·
CCCCC(=O)N/N=C/c1c(O)n(Cc2ccco2)c(=O)[nH]c1=O | -6% | -11% | 3% | 32µM* | 4% | 0% | -13%
O=C(CSc1ccc(-c2ccco2)nn1)Nc1ccccc1 | 0% | ? | -25% | 25µM* | 3% | -6% | ?
Nc1c(C(=O)NCCc2ccccc2)c2nc3ccccc3nc2n1CCN1CCOCC1 | · | -5% | -13% | 8.9µM* | 5% | 5% | -17% | RECQ1 inh conf=-7%[114 µM];RECQ1 ADP FP=-5%[91.9 µM]
O=c1cc(-c2ccc(O)c(O)c2)oc2cc(O)cc(O)c12 | ? | 5µM* | 35µM*! | 13µM* | 11% | ? | 3.2µM* | RECQ1 inh conf=?
CC(C)n1c(=O)c(C=Nc2ccc(S(N)(=O)=O)cc2)c(O)n(Cc2ccco2)c1=O | -2% | ? | -4% | ? | 4% | 6% | -13%
CCC(C)NC(=O)c1c(N)n(CCCOC)c2nc3ccccc3nc12 (centres undefined) | -6% | -10% | ? | ? | -8% | -3% | -11%
O=C(CCc1ccccc1)N1Cc2cc(N3CCOCC3)ccc2-n2nncc2C1 | · | · | · | · | · | -2% | ·
Cc1c(C(c2ccc(O)cc2)c2c(O)c3ccccc3oc2=O)c(=O)n(-c2ccccc2)n1C (centres undefined) | -10% | 15% | 3% | -2% | -3% | 3% | ·
O=C(N/N=C/c1c(O)n(Cc2ccco2)c(=O)[nH]c1=O)c1ccccc1O | -11% | ? | -9% | ? | 6% | 0% | ·
CC1=C(O)C(=O)[C@H]2O[C@@H]2C1=O | · | ? | -1% | -12% | 4%[56.1 µM] | · | ·
O=C1C[C@@H](c2ccc(O)cc2)Oc2cc(O)cc(O)c21 | 0% | -2% | 1% | -3% | 0% | 13% | ·
CC1=NN(c2ccccc2)C(=O)C1/C=C1/C(=O)NC(=O)N(c2cccc(C)c2)C1=O (centres undefined) | · | 9% | -3% | 2% | 4% | · | ·
COC(=O)C1=C(C)NC(C)=C(C(=O)NCCCN2CCC(c3ccccc3)(c3ccccc3)CC2)C1c1ccc([N+](=O)[O-])cc1 (centres undefined) | · | -5% | -8% | 2% | 19% | · | ·
CN(C)[C@@H]1C(=O)C(C(N)=O)=C(O)[C@]2(O)C(=O)C3=C(O)c4c(O)cccc4[C@@](C)(O)[C@H]3[C@H](O)[C@@H]12 | · | ? | -11%[21.4 µM] | 13µM* | · | · | · | RECQ1 inh conf=63%[69.1 µM];RECQ1 ADP FP=45µM*
CC(C)C1C(C#N)=C(N)Oc2c1c(=O)oc1ccccc21 (centres undefined) | -4% | · | · | · | · | -4% | ·
Cc1cccc(N2C(=O)/C(=C/c3ccc(N4CCN(C)CC4)o3)C(=O)NC2=S)c1C | -11% | -12% | -8% | -17% | 1% | ? | ·
CC(O)C(C)OC(=O)[C@@H]1C[C@@H]2c3cccc4c3c(cn4C(C)C)C[C@H]2N(C)C1 (some centres undefined) | · | 3% | · | 35µM*! | 12%[56.1 µM] | · | 56µM*
CC(N)C(=O)c1ccccc1 (centres undefined) | · | · | · | · | · | -5%[99.4 µM] | ·
CCC(C)NC(=O)c1c(N)n(Cc2ccc3c(c2)OCO3)c2nc3ccccc3nc12 (centres undefined) | 0% | -10% | ? | ? | · | 8% | -5%
CCC12CCN(CC3CC3)CC1Oc1c(C)cccc12 (centres undefined) | · | 8% | · | · | · | · | ·
CC[C@@]1(O)CC(O)c2c(cc3c(c2O)C(=O)c2c(O)ccc(O)c2C3=O)C1C(=O)OC (some centres undefined) | · | ? | ? | 4µM* | 8%[56.1 µM] | · | · | RECQ1 inh conf=50µM*;RECQ1 ADP FP=0.89µM*
C[C@H]1CC[C@]2(NC1)O[C@H]1C[C@H]3[C@@H]4CC[C@H]5C[C@@H](O[C@@H]6O[C@H](CO)[C@H](O[C@@H]7O[C@H](CO)[C@@H](O)[C@H](O[C@@H]8OC[C@@H](O)[C@H](O)[C@H]8O)[C@H]7O[C@@H]7O[C@H](CO)[C@@H](O)[C@H](O)[C@H]7O)[C@H](O)[C@H]6O)CC[C@]5(C)[C@H]4CC[C@]3(C)[C@H]1[C@@H]2C | · | -3% | · | · | · | · | ·
Cc1ccc2c(c1Cl)NC(C(=O)O)C1CC(Sc3ccccc3[N+](=O)[O-])C(Cl)C21 (centres undefined) | -16% | -4% | -16% | -28% | 2% | -26% | ·
